Measurements as given in the supplement of paper PMC12669032.
Values joined by “and” are separate entries in the source; they are usually repeats but may differ in a detail not shown here. Identical values can stand only once.

These compounds were tested on Lactobacillus gasseri (assay: growth AUC relative to DMSO control (median of replicates) (fraction); higher = more growth (less inhibition), active = hit call of the paper). Settings: 20 µM; 24 h;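 active = AUC reduced over 20% with Padj below 0.05 in at least 2 of 3 replicates; inactive = otherwise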.
Summary of the method: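 Area under the growth curve was normalised to the plate median of solvent-only wells, except on the industrial chemical plate, where row and column medians were used. Curves came from gut bacterial monocultures grown anaerobically at 37 °C in mGAM with 20 µM compound (1% DMSO), starting at OD600 0.05 and read at OD600 every hour for 24 h. The minimum OD of each curve was set to 0, and values are medians of three biological replicates grown on separate days.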
In the case of `CCOP(=S)(OCC)Oc1cc(Cl)c(Br)cc1Cl`, the “growth AUC” value is reported as 0.868 (inactive).
`Cc1cnc(C2=NC(C)(C(C)C)C(=O)N2)c(C(=O)O)c1` (configuration not stated) was tested, and the “growth AUC” value was 1.04 (inactive).
In the case of `CC1(C)CCC(Cc2ccc(Cl)cc2)C1(O)Cn1cncn1` (configuration not stated), the “growth AUC” value is reported as 0.976 (inactive).
`CCCN(CCC)c1c([N+](=O)[O-])cc(S(C)(=O)=O)cc1[N+](=O)[O-]` was tested, and the “growth AUC” value was 0.84 (inactive).
`Cc1occc1C(=O)Nc1ccccc1` was tested, and the “growth AUC” value was 0.973 (inactive).
In the case of `CCCOCC(=Nc1ccc(Cl)cc1C(F)(F)F)n1ccnc1`, the “growth AUC” value is reported as 0.894 (inactive).
In the case of `Nc1cc(Cl)cc(Cl)c1`, the “growth AUC” value is reported as 0.944 (inactive).
With `O=C(O)COc1cc(Cl)c(Cl)cc1Cl` the “growth AUC” value was 1.19 (inactive).
For `Cc1cc(Cl)ccc1N=CN(C)C`, the “growth AUC” value was 1.04 (inactive).
With `CNC(=O)Oc1cc(C)cc(C(C)C)c1` the “growth AUC” value was 0.889 (inactive).
With `CCOc1cc(Oc2ccc(C(F)(F)F)cc2Cl)ccc1[N+](=O)[O-]` the “growth AUC” value was 0.939 (inactive).
With `O=[N+]([O-])c1c(Cl)c(Cl)c(Cl)c(Cl)c1Cl` the “growth AUC” value was 1.16 (inactive).
In the case of `CC(Cc1ccc(C(C)(C)C)cc1)CN1CCCCC1` (configuration not stated), the “growth AUC” value is reported as 0.988 (inactive).
`CNC(=O)c1cc(C#N)cc(C)c1NC(=O)c1cc(Br)nn1-c1ncccc1Cl` was tested, and the “growth AUC” value was 1.12 (inactive).
`O=P(Oc1ccccc1)(Oc1ccccc1)Oc1ccccc1` was tested, and the “growth AUC” value was 0.943 (inactive).
In the case of `CC(=NC#N)N(C)Cc1ccc(Cl)nc1`, the “growth AUC” value is reported as 0.985 (inactive) and 1.03 (inactive).
With `CO/N=C(/C1=NOCCO1)c1ccccc1Oc1ncnc(Oc2ccccc2Cl)c1F` the “growth AUC” value was 0.992 (inactive).
